Bioassay records deposited in PubChem by Broad Institute.
Shown are actives, neighbours in structure and some others; about 2.2% of the full set was active somewhere.
TRPM1 prom inh: MITF TRPM1 promoter inhibition in SK-MEL-5 cells. 330,000 compounds, 0.83% hits. SK-MEL-5 TRPM1 promoter luciferase, 24 h. AID 488899. inhibition, % at 12.5 µM;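 active = mean inhibition across replicates of 60% or more, whatever share of single replicates reaches that level; inconclusive = some that reach 60%, reason not given; inactive = mean inhibition across replicates below 60%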
EWS-Fli block: EWS/Fli transcriptional activity inhibition; AID 651661; inhibition, % at 12.6 µM; A673 NR0B1-luciferase reporter, viability-normalised; 350,000 compounds, 0.67% hits;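 active = mean inhibition of at least 50% after viability correction, with every replicate also passing that limit; inconclusive = mean reaches 50% but only one of two replicates passes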;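 note: firefly luciferase signal divided by Alamar Blue viability fluorescence both relative to DMSO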
Shn3 inh set2: inhibitors of Schnurri-3 3'UTR reporter in osteoblasts. Clone20 osteoblast Shn3 3'UTR firefly luciferase, 24 h. inhibition, % at 12.5 µM. AID 588674. 360,000 compounds, 0.52% hits;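 active = mean inhibition of at least 75% with every replicate also reaching 75%; inconclusive = mean inhibition at least 75% but some replicate below; inactive = mean inhibition below 75%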;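 note: 0% = median of neutral control wells and 100% = pilot-screen positive control compound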
PAX8 reporter: PAX8 transcriptional activity inhibition; RMG-I TPO-luciferase reporter, SteadyGlo, 24 h; inhibition, % at 12.6 µM; 360,000 compounds, 1.2% hits; AID 652154;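 active = mean replicate inhibition at least 60% with every replicate also reaching 60%; inconclusive = only one of the two criteria is met; inactive = mean below 60% and not all replicates reaching 60%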;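 note: luciferase light reporting Pax8 driven TPO promoter activity; plate controls were median of neutral control wells for no effect and mitoxantrone controls for full effect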
LMP1 NFkB inh: inhibitors of Epstein-Barr LMP1-induced NF-kappaB reporter; 350,000 compounds, 0.69% hits; LMP1-induced NF-kappaB luciferase reporter cells, luminescence; inhibition, % at 12.5 µM; AID 504558; in the data active = inhibition above about 41%; inconclusive = no clear call, values can overlap the other calls;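 note: 0% = neutral control wells and 100% = reference inhibitor control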
LGR2 inh: Drosophila LGR2 receptor signaling inhibition; AID 720647; 380,000 compounds, 0.35% hits; HEK293 LGR2, CRE-luciferase, bursicon-stimulated, 4 h; inhibition, % at 9.99 µM;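 active = drop in luminescence signal, shown as inhibition above about 50% in the replicate tests, limit read from the data, passing the limit was not always enough; inconclusive = probably only some replicates passing the limit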;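 note: agonist challenge used bursicon conditioned medium at about half maximal strength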
* = called active by the depositor.

Results for C[C@@H]1CCCCO[C@@H](CN(C)C(=O)c2ccccc2)[C@@H](C)CN([C@H](C)CO)C(=O)c2cc(NC(=O)Nc3ccc(C(F)(F)F)cc3)ccc2O1 ?
EWS-Fli block: -13; PAX8 reporter: 15; LGR2 inh: 6

Results for C=CCN1CCN(C(=O)CCc2ccccc2)CC1 ?
TRPM1 prom inh: 15; EWS-Fli block: 2; Shn3 inh set2: -2; PAX8 reporter: 9; LMP1 NFkB inh: 87*; LGR2 inh: 4

How did C=CCn1c(C)cc(C(=O)CN2C(=O)c3ccccc3S2(=O)=O)c1C do in these assays?
TRPM1 prom inh: 94*; Shn3 inh set2: 91*; LMP1 NFkB inh: 87*

What do the screens show for `CC1(CCc2ccccc2)NC(=O)N(CC(=O)N2CCc3ccccc32)C1=O` (configuration not stated)?
EWS-Fli block: 3; Shn3 inh set2: 15; PAX8 reporter: 8; LMP1 NFkB inh: -8; LGR2 inh: -1

How did COc1ccc(S(=O)(=O)N2CC[C@H]3[C@H](CO)Nc4ccc(-c5cccc(C#N)c5)cc4[C@H]32)cc1 do in these assays?
EWS-Fli block: -3; PAX8 reporter: 31; LGR2 inh: -21

How did Brc1ccc2ncnc(NCc3ccccc3)c2c1 do in these assays?
TRPM1 prom inh: 4; Shn3 inh set2: 75; LMP1 NFkB inh: 60*

What do the screens show for `CC(OC(=O)c1ccc([N+](=O)[O-])s1)C(=O)NC1CCCCC1C` (configuration not stated)?
TRPM1 prom inh: 78*; EWS-Fli block: -1; Shn3 inh set2: -9; PAX8 reporter: 14; LMP1 NFkB inh: 10; LGR2 inh: 2

Results for COc1cccc(S(=O)(=O)Nc2ccc3c(c2)OC[C@H](C)N(Cc2ccccc2F)C[C@H](C)[C@H](OC)CN(C)C3=O)c1 ?
EWS-Fli block: 9; PAX8 reporter: 21; LGR2 inh: 6

What do the screens show for `Fc1ccc(CSc2ncnc3scc(-c4ccccc4)c23)cc1`?
TRPM1 prom inh: -14; EWS-Fli block: -4; Shn3 inh set2: -3; PAX8 reporter: 22; LMP1 NFkB inh: 6

How did O=C(c1ccc(Cl)cc1)N1CCN(CCOc2ccccc2)CC1 do in these assays?
TRPM1 prom inh: 4; EWS-Fli block: 7; Shn3 inh set2: 13; PAX8 reporter: 10; LMP1 NFkB inh: 47*; LGR2 inh: -2

What do the screens show for `S=C(NNc1ccnc2cc(Cl)ccc12)Nc1ccc(Cl)cc1Cl`?
TRPM1 prom inh: 65*; EWS-Fli block: 20; Shn3 inh set2: 88*; PAX8 reporter: 23; LMP1 NFkB inh: 11; LGR2 inh: -13

How did CC(C)c1cc(C(=O)OCC(=O)N2CCN(C(=O)c3ccco3)CC2)c(O)c(C(C)C)c1 do in these assays?
TRPM1 prom inh: 44; EWS-Fli block: 6; Shn3 inh set2: 25; PAX8 reporter: 113*; LMP1 NFkB inh: -3; LGR2 inh: 0

Results for Cc1cccc2c(C(=O)N3CCCCC3)cc(-c3ccccc3)nc12 ?
TRPM1 prom inh: 17; EWS-Fli block: 15; Shn3 inh set2: -5; PAX8 reporter: 22; LMP1 NFkB inh: -8; LGR2 inh: 7

Results for CCOC(=O)N1C2CCC(C2)N1C(=O)OCC ?
TRPM1 prom inh: -3; EWS-Fli block: 1; Shn3 inh set2: 93*; PAX8 reporter: -25; LMP1 NFkB inh: -9; LGR2 inh: 15

How did O=C(C[C@H]1C[C@@H]2c3cc(NS(=O)(=O)c4ccc(F)cc4)ccc3O[C@@H]2[C@H](CO)O1)N1CCc2ccccc2C1 do in these assays?
EWS-Fli block: -2; PAX8 reporter: -3; LGR2 inh: -5

Results for O=C1C(Cl)=C(NCCCN2CCOCC2)C(=O)c2ccccc21 ?
TRPM1 prom inh: 98*; EWS-Fli block: 19; Shn3 inh set2: -5; PAX8 reporter: 19; LMP1 NFkB inh: -12

What do the screens show for `CN1CCN(CC(=O)c2cc(C(C)(C)C)c(O)c(C(C)(C)C)c2)CC1`?
TRPM1 prom inh: -11; EWS-Fli block: 9; Shn3 inh set2: -4; PAX8 reporter: -4; LMP1 NFkB inh: 86*; LGR2 inh: 11

How did CCOc1ccc(S(=O)(=O)N2CCCC(C(=O)NCc3ccco3)C2)cc1 (configuration not stated) do in these assays?
TRPM1 prom inh: 10; Shn3 inh set2: 2; PAX8 reporter: 9; LMP1 NFkB inh: -2; LGR2 inh: 7

What do the screens show for `CCN(CCO)c1ccc(Nc2cc(-c3ccc(-c4ccccc4)cc3)ncn2)cc1`?
EWS-Fli block: -9; Shn3 inh set2: -17; PAX8 reporter: -4

Results for C[C@H]1CN([C@@H](C)CO)S(=O)(=O)c2ccc(C#CC3CC3)cc2O[C@@H]1CN(C)C(=O)CN(C)C ?
EWS-Fli block: 4; LGR2 inh: -2

How did C[C@@H]1CN([C@H](C)CO)C(=O)c2cc(NC(=O)Nc3ccccc3)ccc2O[C@@H](C)CCCCO[C@@H]1CN(C)Cc1ccc(Cl)c(Cl)c1 do in these assays?
EWS-Fli block: 9; PAX8 reporter: 86*; LGR2 inh: -16

What do the screens show for `CO[C@H]1CN(C)C(=O)c2cc(C#N)ccc2OC[C@H]2O[C@H](CC[C@H]2OC)CCN(C)C(=O)[C@H]1C`?
EWS-Fli block: -5; PAX8 reporter: -23; LGR2 inh: -5

What do the screens show for `NCc1csc(Nc2ccc(C(=O)c3ccccc3)cc2)n1`?
EWS-Fli block: 52*; Shn3 inh set2: 3; PAX8 reporter: 34; LGR2 inh: -2

What do the screens show for `COc1ccc(-c2cc3c(=O)n(CC(=O)NCCCN4CCC(N5CCCCC5)CC4)nc(C)n3n2)cc1`?
TRPM1 prom inh: 72*; EWS-Fli block: -25; Shn3 inh set2: -19; PAX8 reporter: -5; LMP1 NFkB inh: -2; LGR2 inh: 13

What do the screens show for `C[C@@H]1CCCCO[C@@H](CN(C)C(=O)Nc2cccc3ccccc23)[C@H](C)CN([C@@H](C)CO)C(=O)c2cc(NC(=O)NC3CCCCC3)ccc2O1`?
EWS-Fli block: 6; PAX8 reporter: -5; LGR2 inh: 6

How did Cc1ccc(S(=O)(=O)Nc2ccc3c(c2)C(=O)N([C@@H](C)CO)C[C@H](C)[C@@H](CN(C)S(=O)(=O)c2ccc(C)cc2)OCCCC[C@H](C)O3)cc1 do in these assays?
EWS-Fli block: 16; PAX8 reporter: 61*; LGR2 inh: 18

How did O=C(C[C@H]1CC[C@@H](NC(=O)CN2CCOCC2)[C@@H](CO)O1)NCc1cccc(F)c1 do in these assays?
EWS-Fli block: -1; PAX8 reporter: 6; LGR2 inh: 21

Results for Cc1ccc(-c2ccc([C@H]3[C@@H](CO)N4CCCCN(S(=O)(=O)c5ccccc5C)C[C@H]34)cc2)cc1 ?
EWS-Fli block: 31; PAX8 reporter: -2; LGR2 inh: 9

How did O=C(O)c1ccc(N=NNc2cccc([N+](=O)[O-])c2)cc1 do in these assays?
TRPM1 prom inh: -75; EWS-Fli block: -2; Shn3 inh set2: -92; PAX8 reporter: -87; LMP1 NFkB inh: -31; LGR2 inh: -47

Results for CS(=O)(=O)c1ccc(C(=O)OCC(=O)Nc2cccnc2Cl)cc1[N+](=O)[O-] ?
TRPM1 prom inh: 27; Shn3 inh set2: 94*; LMP1 NFkB inh: 2; LGR2 inh: 8
